The record followed here is PubChem BioAssay (Tox21).

A number with no mark means an inactive call. Inconclusive results are not listed. Active and inactive are the calls of the source. Unless noted, calls come from the whole dose curve; as a rule, active = well fitted curve in the direction sought with a large enough effect in the repeat runs; inconclusive = weak or mixed curves; inactive = no such curve, though single readings can be large; an effect the other way counts as inactive or inconclusive.

The nature of assay [1]: qHTS assay for small molecule agonists of the p53 signaling pathway (AID 651631; calls by dose curve; note: nearly all actives have a fitted effect of over 15% in size). Put shortly: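 HCT-116 cells carrying a beta-lactamase reporter under p53 response elements were dosed with compound for 16 h at 37 °C. LiveBLAzer B/G FRET substrate was then added for 2 h at room temperature, and fluorescence intensity was read to detect pathway agonism.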
(In qHTS, concentration-response curves come from the screen itself.)

A short description of assay [2]: qHTS assay for small molecules that induce genotoxicity in human embryonic kidney cells expressing luciferase-tagged ATAD5 (AID 651632). Note: nearly all actives have a fitted effect of over 15% in size. The gist of the method:
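Luminescent reporter readout, HEK293T ATAD5-luc line: 16 hr drug exposure (37C, 5% CO2) followed by Amplite, 30 min RT.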

Assay [3] in a line: qHTS assay for small molecule agonists of the p53 signaling pathway - cell viability (AID 651633; calls by dose curve;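 note: p53RE-bla HCT reporter cells with a stable beta-lactamase p53 reporter; series mostly up to about 83 µM; nearly all actives have a fitted effect of over 30% in size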). Put shortly:
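p53RE-bla cells were treated with compound for 16 hours at 37 C. Cytotoxicity was then measured as CellTiter-Glo luminescence after 30 min at room temperature.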

Assay [4] is described as follows: qHTS assay for small molecules that induce genotoxicity in human embryonic kidney cells expressing luciferase-tagged ATAD5 - cell viability (AID 651634; calls by dose curve; note: nearly all actives have a fitted effect of over 25% in size). Put shortly: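 Viability read: CellTiter-Fluor fluorescence, 30 min at 37C. Cells: HEK293T, luciferase-tagged ATAD5. Exposure: 15.5 hr, 37C, 5% CO2, compound or DMSO vehicle.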
The nature of assay [5]: qHTS assay for small molecule disruptors of the mitochondrial membrane potential - cell viability (AID 720634; calls by dose curve;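 note: human HepG2 liver cancer cells; series mostly up to about 83 µM; nearly all actives have a fitted effect of over 20% in size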). Put shortly: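 HepG2, 1 hr compound, 37 C. ATP luminescence via CellTiter-Glo, 30 min RT, same well as m-MPI.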
The nature of assay [6]: qHTS assay for small molecule disruptors of the mitochondrial membrane potential (AID 720635). Note: potency is the fitted concentration of half-maximal effect. The gist of the method: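 HepG2 cells exposed to compound 1 hr at 37C, then Mito-MPS dye 30 min. Ratio read of aggregate (540/590 nm) versus monomer (490/535 nm) fluorescence.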
Assay [7] is described as follows: qHTS assay to test for compound auto fluorescence at 590 nm (red) in HepG2 cells (AID 720674). Put shortly: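 Fluorescence at 590 nm emission following 540 nm excitation was recorded from HepG2 wells one hour after compound transfer, with DMSO-only wells as vehicle and Rose Bengal sodium equivalency as the scale.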
Assay [8] in a line: qHTS assay to test for compound auto fluorescence at 535 nm (green) in HepG2 cells (AID 720675).
The nature of assay [9]: qHTS assay to test for compound auto fluorescence at 460 nm (blue) in HEK293 cells (AID 720678). Put shortly: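 Blue-channel (Ex/Em 405/460 nm) intensity measured in HEK293 cultures after overnight compound exposure at 37C; signal expressed relative to triamterene. Cells plated 2,000 per well in 10% dialyzed FBS medium and allowed 4-5 hr to attach.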
Assay [10] is described as follows: qHTS assay to test for compound auto fluorescence at 590 nm (red) in HEK293 cells (AID 720679). The gist of the method: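 Red-channel autofluorescence (Ex/Em 540/590 nm; Rose Bengal sodium reference) was measured after overnight 37C, 5% CO2 exposure of attached HEK293 cells, 2,000 per well in medium with 10% dialyzed FBS.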
A short description of assay [11]: qHTS assay to test for compound auto fluorescence at 535 nm (green) in HEK293 cells (AID 720680).
Assay [12] can be described thus: qHTS assay to test for compound auto fluorescence at 460 nm (blue) in HEK293 cell free culture (AID 720681). Put shortly: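 Compounds were added to cell-free DMEM with 10% FBS and fluorescence read directly. The blue channel used 405 nm excitation and 460 nm emission, with triamterene as the reference fluorophore.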
A short description of assay [13]: qHTS assay to test for compound auto fluorescence at 535 nm (green) in HEK293 cell free culture (AID 720682). Put shortly: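 Green-label autofluorescence (485 nm excitation, 535 nm emission) measured on compound added to cell-free culture medium (DMEM, 10% FBS). Output is expressed relative to fluorescein.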
Assay [14] can be described thus: qHTS assay to test for compound auto fluorescence at 590 nm (red) in HEK293 cell free culture (AID 720683). Put shortly:
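Cell-free wells of DMEM with 10% FBS received compound, and intrinsic fluorescence was read at excitation/emission 540/590 nm. Values expressed as equivalence to Rose Bengal sodium.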

Assay [15] can be described thus: qHTS assay to test for compound auto fluorescence at 460 nm (blue) in HepG2 cell free culture (AID 720685). The gist of the method:
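Compound (23 nL) or DMSO pinned into cell-free MEM with 10% FBS; blue fluorescence read at 405/460 nm excitation/emission, expressed as auto-fluorescence equivalency to triamterene.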

Assay [16] can be described thus: qHTS assay to test for compound auto fluorescence at 535 nm (green) in HepG2 cell free culture (AID 720686).
Assay [17] in a line: qHTS assay to test for compound auto fluorescence at 460 nm (blue) in HepG2 cells (AID 720687). Put shortly: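 HepG2 cells in MEM with 10% FBS, attached overnight at 37 C, were exposed to compound or DMSO for 1 hr at 37 C, 5% CO2. Blue fluorescence was read at 405/460 nm, with triamterene as reference fluorophore.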
In assay [18] the target is Glucocorticoid receptor (Homo sapiens) (UniProt P04150). The assay is described as follows: qHTS assay to identify small molecule agonists of the glucocorticoid receptor (GR) signaling pathway (AID 720691; active = well fitted activation curve with a large enough effect in the signal ratio in the repeat runs, not every such curve was filed as active; the % refers to the signal ratio). Put shortly: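 qHTS in GR-bla HeLa cells: 4 h settling at 37 C/5% CO2, 18 h compound incubation at 37 C, 2 h LiveBLAzer B/G FRET substrate at room temperature, fluorescence intensity measured.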

For assay [19] the target is unchanged. Briefly: qHTS assay to identify small molecule antagonists of the glucocorticoid receptor (GR) signaling pathway (AID 720692; active = well fitted inhibition curve with a large enough effect in the signal ratio in the repeat runs, not every such curve was filed as active; the % refers to the signal ratio). The gist of the method: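 Inhibition of glucocorticoid signalling is measured in HeLa cells with a GRE-controlled beta-lactamase reporter; cells are co-treated with compound and 5 nM dexamethasone (final) for 18 h before FRET substrate readout.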

Assay [20] can be described thus: qHTS assay to test for compound auto fluorescence at 590 nm (red) in HepG2 cell free culture (AID 720684). Put shortly:
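Compounds are added to culture medium (MEM, 10% FBS) lacking cells, then fluorescence is read at excitation 540 nm, emission 590 nm, with Rose Bengal sodium as the equivalency standard.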
% is set by controls: 0 for no effect and ±100 for the full control effect.

Chain of Glucocorticoid receptor (Homo sapiens) (P04150 whole entry, looked up): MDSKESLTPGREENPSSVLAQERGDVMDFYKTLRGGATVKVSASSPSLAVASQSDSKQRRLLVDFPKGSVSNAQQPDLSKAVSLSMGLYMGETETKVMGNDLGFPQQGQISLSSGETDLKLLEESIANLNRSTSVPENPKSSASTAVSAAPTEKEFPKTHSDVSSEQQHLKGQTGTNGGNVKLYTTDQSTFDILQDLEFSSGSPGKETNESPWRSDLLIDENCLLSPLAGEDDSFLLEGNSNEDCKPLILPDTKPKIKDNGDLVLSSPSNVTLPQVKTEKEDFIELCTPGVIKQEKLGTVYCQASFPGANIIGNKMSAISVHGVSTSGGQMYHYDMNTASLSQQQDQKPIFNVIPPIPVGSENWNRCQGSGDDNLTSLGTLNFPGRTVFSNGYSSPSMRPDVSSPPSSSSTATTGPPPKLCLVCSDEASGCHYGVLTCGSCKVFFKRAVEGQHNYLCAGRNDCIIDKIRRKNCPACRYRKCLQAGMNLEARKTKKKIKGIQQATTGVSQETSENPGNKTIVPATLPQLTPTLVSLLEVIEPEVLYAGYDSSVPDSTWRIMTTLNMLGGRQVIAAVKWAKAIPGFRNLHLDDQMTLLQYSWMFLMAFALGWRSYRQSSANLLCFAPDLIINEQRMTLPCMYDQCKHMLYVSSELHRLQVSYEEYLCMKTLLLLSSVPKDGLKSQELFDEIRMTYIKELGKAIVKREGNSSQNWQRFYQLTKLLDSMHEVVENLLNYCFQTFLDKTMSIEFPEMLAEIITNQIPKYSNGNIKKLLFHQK

As for `CCCOC(=O)c1ccc(C(=O)OCCC)nc1`, the Potency entry in assay [1], in assay [2], in [3], in [4], in assay [5] and in assay [6] was “inactive” in each case. The Potency entry in [9], in assay [12], in assay [15], in assay [17], in assay [18] and in assay [19] was “inactive” in each case. The molecule was called inactive in assay [7], in assay [8], in assay [10], in assay [11], in assay [13] and in assay [14]. The result in [16] was inactive.
Consider `O=C(O)c1ccc(CO)o1`, for which the Potency entry in [1], in assay [2], in assay [3], in [4], in [5] and in assay [6] was “inactive” throughout. Further, the Potency entry in assay [9], in assay [12], in [15], in assay [17] and in [19] was “inactive” each time. Moreover, the molecule was called inactive in assay [7], in assay [8], in assay [10], in assay [11], in [13] and in [14]. Also, the molecule was classed as inactive in assay [20] and in [16].
Turning to `Cc1ccnc2ccccc12`, the Potency entry in [1], in assay [2], in [3], in assay [4], in assay [5] and in assay [9] was “inactive” each time. For the same molecule, the Potency result in [12], in assay [15], in [17], in assay [18] and in assay [19] was “inactive” throughout. Also, in [6], the Potency was 19.3 µM (active). In addition, the outcome in assay [7], in [8], in assay [10], in assay [11], in [13] and in assay [20] was inactive. Moreover, the call in [16] was inactive.
Turning to `COc1cc2[nH]c(=O)[nH]c(=O)c2cc1OC`, the Potency entry in assay [1], in assay [2], in assay [3], in [4], in assay [5] and in assay [6] was “inactive” each time. Besides, the fluorescence, relative to Rose Bengal in [7] was 0.0405% [at 18.6 µM]. For the same molecule, the fluorescence, % of fluorescein control was -0.0154% [at 18.6 µM] in [8] and -0.0155% [at 18.6 µM] in assay [16]. In assay [9], the fluorescence, % of triamterene was -0.031% [at 18.6 µM]. Moreover, the fluorescence, % of fluorescent control in [10] is -0.538% [at 18.6 µM]; in assay [12], 0.0899% [at 18.6 µM]; in assay [14], 0.224% [at 18.6 µM]; in [15] it was -0.0173% [at 18.6 µM]; in assay [17], 0.0151% [at 18.6 µM]. Further, the fluorescence, % of fluorescein in assay [11] is 0.0875% [at 18.6 µM]. Further, the activity change in [13] is 0.0939% [at 18.6 µM]. Further, the fluorescence, % of Rose Bengal in assay [20] was 0.0628% [at 18.6 µM].
`CCC(=O)OC/C=C/c1ccccc1`: the Potency entry in assay [1], in assay [2], in assay [3], in [4], in assay [5] and in [6] was “inactive” throughout. The Potency result in [9], in assay [15], in assay [17], in [18] and in [19] was “inactive” each time. Besides, the molecule was called inactive in assay [7], in assay [8], in [10], in assay [11], in assay [13] and in [14]. In addition, the molecule was called inactive in assay [20] and in assay [16].
For the molecule `CCCCCCCCCOC(C)=O`, the Potency result in [1], in assay [2], in assay [3], in [4], in assay [5] and in assay [6] was “inactive” each time. The Potency entry in [9], in [12], in [15], in assay [17], in [18] and in assay [19] was “inactive” throughout. The outcome in assay [7], in assay [8], in [11], in assay [13], in [14] and in assay [20] was inactive. Moreover, in [16], the call was inactive.
Consider `CCOC(=O)/C=C/C(=O)O`, for which the Potency entry in assay [1], in assay [2], in [3], in [4], in assay [5] and in assay [6] was “inactive” each time. The Potency result in [9], in [12], in assay [15] and in [17] was “inactive” throughout. Further, the result in [7], in assay [8], in assay [10], in assay [11], in assay [13] and in assay [14] was inactive. For the same molecule, the result in [20] and in [16] was inactive.
Regarding `CCCCCCCCCCCC[N+](C)(C)CC(=O)[O-]`, the Potency result in assay [1], in assay [2], in [3], in assay [4], in assay [5] and in [6] was “inactive” each time. For the same molecule, the Potency result in [9], in [12], in [15], in assay [17] and in [18] was “inactive” throughout. Further, the molecule was classed as inactive in assay [7], in [8], in assay [10], in assay [11], in [13] and in [14]. Further, the result in assay [20] and in assay [16] was inactive.
Regarding `C[Si](NC1CCCCC1)(NC1CCCCC1)NC1CCCCC1`, the Potency result in assay [1], in assay [2], in assay [3], in [4], in assay [5] and in assay [6] was “inactive” throughout. The Potency entry in [9], in [12], in assay [15], in [17], in assay [18] and in [19] was “inactive” throughout. Moreover, the molecule was called inactive in assay [7], in assay [8], in [10], in assay [11], in assay [13] and in assay [20]. Further, in [16], the molecule was classed as inactive.
Turning to `CN1CCCN=C1/C=C/c1cccs1`, the Potency result in [1], in assay [2], in [3], in assay [4], in assay [5] and in assay [6] was “inactive” in each case. The Potency result in assay [9], in assay [12], in assay [15], in assay [17] and in assay [19] was “inactive” throughout. In addition, the molecule was classed as inactive in assay [7], in assay [8], in [10], in assay [13], in assay [14] and in [16].
Take `OCCSc1ccccc1`: the Potency entry in assay [1], in assay [2], in assay [3], in [4], in [5] and in assay [6] was “inactive” each time. Further, the Potency result in [9], in assay [12], in assay [15], in assay [17], in assay [18] and in [19] was “inactive” throughout. Moreover, the call in assay [7], in [8], in [10], in assay [11], in assay [13] and in assay [14] was inactive. The call in [20] and in assay [16] was inactive.
In the case of `CCCCCCCC/C=C\CCCCCCCC(=O)OC`, the Potency entry in assay [1], in assay [2], in assay [3], in assay [4], in assay [5] and in assay [6] was “inactive” throughout. The Potency result in assay [9], in assay [12], in assay [15] and in assay [17] was “inactive” in each case. For the same molecule, the call in [7], in assay [8], in assay [10], in assay [13], in assay [14] and in assay [16] was inactive.
In the case of `O=C1OCCN1/N=C/c1ccc([N+](=O)[O-])o1`, the Potency entry in assay [1], in assay [2], in assay [3], in assay [4], in assay [5] and in [6] was “inactive” throughout. For the same molecule, the Potency result in assay [9], in assay [12], in [15], in assay [17], in assay [18] and in [19] was “inactive” each time. Further, the molecule was called inactive in assay [7], in assay [8], in assay [10], in assay [11], in [13] and in assay [20]. Further, the outcome in assay [16] was inactive.
